# Measured values published in PubChem BioAssay AID652020 (National Center for Advancing Translational Sciences (NCATS), 2013).
# The list shows a part of the results. Records with an inconclusive call do not appear. Activity calls are given as the source filed them. The call rests on the fitted dose curve; in most records, active means well fitted curve in the direction sought with a large enough effect; inconclusive means small, poorly fitted or top-dose-only effect, or another doubt; inactive means no such curve, though single readings can be large or run the other way.
# Molecular target: Glutathione reductase, mitochondrial (Homo sapiens) (UniProt P00390)
# Test: qHTS Assay for Inhibitors of Mammalian Selenoprotein Thioredoxin Reductase 1 (TrxR1): Counterassay in Glutathione Reductase (GR)
# Conditions: purified GR, DTNB reduction absorbance 405 nm kinetic; series mostly up to 57.1 µM
# Excerpt: The selenoprotein thioredoxin reductase (TrxR; EC 1.8.1.9) is a FAD containing homodimeric pyridine nucleotide-disulfide oxidoreductase with many cellular roles. Together with NADPH and its prime substrate thioredoxin (Trx), the enzyme forms the core of the Trx system. The mammalian Trx system exerts a wide spectrum of functions including redox regulation, antioxidant defense, regulation of transcription factors as well as support of cell growth and replication. Many of these functions involve the reduction of Trx, which may subsequently reduce a number of different substrates including ribonucleotide reductase, peroxiredoxins or NFkB. Mammalian TrxR itself also has a broad substrate specificity, reducing both protein and non-protein substrates, including low molecular weight compounds such as dehydroascorbate, lipoic acid, ubiquinone, and juglone. […]
# Three microliters of reagents (100 microM NADPH and 60 nM hGR or 100 microM NADPH as no-enzyme control) was dispensed into 1,536-well black clear-bottomed plates (Buffer: 0.1 M potassium phosphate, pH 7.4/10 mM EDTA, 0.01 % Tween-20). […] The plate was transferred to a ViewLux high-throughput CCD imager (Perkin-Elmer, Wellesley, MA) where kinetic measurements (one read per 5 min for 6 reads, total time 25 min) of the TNB absorbance was acquired using a 405 excitation filter.
# Chain of Glutathione reductase, mitochondrial (Homo sapiens) (P00390 whole entry, looked up): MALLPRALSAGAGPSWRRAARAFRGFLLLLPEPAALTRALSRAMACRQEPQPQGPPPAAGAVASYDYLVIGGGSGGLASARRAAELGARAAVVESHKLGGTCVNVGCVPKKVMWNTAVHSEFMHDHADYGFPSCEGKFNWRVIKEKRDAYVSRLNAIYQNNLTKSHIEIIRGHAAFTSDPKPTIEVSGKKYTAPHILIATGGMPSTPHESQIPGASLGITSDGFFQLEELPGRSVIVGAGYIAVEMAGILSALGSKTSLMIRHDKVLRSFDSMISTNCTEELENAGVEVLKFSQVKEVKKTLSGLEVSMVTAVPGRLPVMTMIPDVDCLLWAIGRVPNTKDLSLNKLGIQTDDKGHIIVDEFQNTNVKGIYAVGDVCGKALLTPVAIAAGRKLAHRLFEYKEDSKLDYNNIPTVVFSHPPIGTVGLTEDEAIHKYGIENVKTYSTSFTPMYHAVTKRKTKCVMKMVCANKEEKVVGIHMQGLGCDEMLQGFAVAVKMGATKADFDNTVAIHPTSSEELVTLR
structure (smiles),measurement,value
COc1ccc(-c2nc(CS(=O)CC(=O)N3CCC4(CC3)OCCO4)c(C)o2)cc1 (stereo unspecified),outcome,inactive
